About 7,900 targets were measured; listed, in parts, are those with a hit and a random draw of the rest. About 0.6% of all pairs of compound and target were hits.
How the values were obtained:
Assay in all cases: log2 fold change, soluble protein after heating vs DMSO (PISA); higher = thermal stabilisation; K562 cells, 10 uM, 30 min; active = over 0.2 and 3.5 SD of the protein, either way, in both replicates (recomputed)
[1] = target: ZNF217 (UniProt O75362)
Outline: (§1)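 Soluble protein was quantified by TMTpro 16plex LC-MS/MS after channel sums were equalised. It was obtained as the supernatant after 21,000xg for 90 min from pooled aliquots of K562 cells (2×10^6 cells/mL, 10 μM compound, 30 min) heated for 3 min across 48°C-58°C and extracted in PBS with 0.5% NP-40 at 4°C. Thermal stability values are relative to control samples and come from duplicates. They are given as log2 fold changes.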

[2] = target: ZNF239 (UniProt Q16600)
Outline: as §1

[3] = target: ZNF277 (UniProt Q9NRM2)
Outline: as §1

[4] = target: ZNF511 isoform 1 (UniProt Q8NB15)
Outline: as §1

[5] = target: ZNF512 (UniProt Q96ME7)
Outline: as §1

[6] = target: ZNF579 (UniProt Q8NAF0)
Outline: as §1

[7] = target: ZNF609 (UniProt O15014)
Outline: as §1

[8] = target: ZNF622 (UniProt Q969S3)
Outline: as §1

[9] = target: ZRANB2 (UniProt O95218)
Outline: as §1

[10] = target: ZW10 (UniProt O43264)
Outline: as §1

[11] = target: ZWILCH (UniProt Q9H900)
Outline: as §1

[12] = target: ZYG11B (UniProt Q9C0D3)
Outline: as §1

[13] = target: ZNF580 (UniProt Q9UK33)
Outline: as §1

Measured: log2 fold change

ZYG11B, sequence (Q9C0D3 whole entry, looked up): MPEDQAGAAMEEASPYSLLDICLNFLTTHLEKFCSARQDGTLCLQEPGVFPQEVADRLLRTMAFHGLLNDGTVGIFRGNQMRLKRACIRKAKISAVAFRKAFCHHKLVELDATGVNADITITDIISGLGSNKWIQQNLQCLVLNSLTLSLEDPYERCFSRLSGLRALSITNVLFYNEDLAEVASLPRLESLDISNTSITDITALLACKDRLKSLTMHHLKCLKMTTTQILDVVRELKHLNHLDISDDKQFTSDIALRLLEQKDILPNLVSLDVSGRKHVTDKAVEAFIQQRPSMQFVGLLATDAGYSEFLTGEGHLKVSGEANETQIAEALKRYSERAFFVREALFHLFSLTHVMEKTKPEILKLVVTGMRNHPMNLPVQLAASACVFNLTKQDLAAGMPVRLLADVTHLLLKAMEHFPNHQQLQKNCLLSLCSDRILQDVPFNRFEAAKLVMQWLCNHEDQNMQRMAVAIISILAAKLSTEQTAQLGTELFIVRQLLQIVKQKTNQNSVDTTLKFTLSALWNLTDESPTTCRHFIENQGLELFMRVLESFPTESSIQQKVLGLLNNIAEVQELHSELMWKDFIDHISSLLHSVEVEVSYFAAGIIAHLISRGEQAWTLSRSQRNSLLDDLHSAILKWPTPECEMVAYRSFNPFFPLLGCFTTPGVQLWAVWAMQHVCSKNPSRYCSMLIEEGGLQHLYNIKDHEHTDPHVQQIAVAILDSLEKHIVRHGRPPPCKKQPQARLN
ZNF622, sequence (Q969S3 whole entry, looked up): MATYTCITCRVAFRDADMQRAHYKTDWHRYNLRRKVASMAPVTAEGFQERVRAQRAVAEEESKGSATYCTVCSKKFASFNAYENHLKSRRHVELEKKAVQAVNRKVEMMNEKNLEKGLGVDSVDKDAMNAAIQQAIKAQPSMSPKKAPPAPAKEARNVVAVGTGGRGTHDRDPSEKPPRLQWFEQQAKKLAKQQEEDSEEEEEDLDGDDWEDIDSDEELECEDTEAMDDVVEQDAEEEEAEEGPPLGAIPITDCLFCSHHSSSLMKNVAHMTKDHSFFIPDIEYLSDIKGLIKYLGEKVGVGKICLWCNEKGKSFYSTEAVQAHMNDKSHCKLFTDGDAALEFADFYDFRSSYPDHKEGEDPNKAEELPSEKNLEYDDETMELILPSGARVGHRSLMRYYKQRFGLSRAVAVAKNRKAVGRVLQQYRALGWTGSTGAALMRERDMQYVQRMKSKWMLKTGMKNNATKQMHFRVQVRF
ZNF579, sequence (Q8NAF0 whole entry, looked up): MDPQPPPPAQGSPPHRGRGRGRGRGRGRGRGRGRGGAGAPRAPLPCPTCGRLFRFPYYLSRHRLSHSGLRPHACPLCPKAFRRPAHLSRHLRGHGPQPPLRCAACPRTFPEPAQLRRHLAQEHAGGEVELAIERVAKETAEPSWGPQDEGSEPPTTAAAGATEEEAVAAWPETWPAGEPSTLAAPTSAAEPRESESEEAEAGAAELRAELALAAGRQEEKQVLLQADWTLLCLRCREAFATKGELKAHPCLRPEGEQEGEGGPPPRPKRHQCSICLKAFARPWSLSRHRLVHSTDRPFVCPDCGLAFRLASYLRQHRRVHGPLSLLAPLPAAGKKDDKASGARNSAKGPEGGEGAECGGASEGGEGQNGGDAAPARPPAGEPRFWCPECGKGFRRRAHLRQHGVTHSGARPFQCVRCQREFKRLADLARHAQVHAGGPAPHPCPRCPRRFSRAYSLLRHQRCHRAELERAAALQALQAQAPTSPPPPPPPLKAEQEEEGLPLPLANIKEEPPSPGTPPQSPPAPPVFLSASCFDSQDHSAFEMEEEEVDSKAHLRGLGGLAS
ZW10, sequence (O43264 whole entry, looked up): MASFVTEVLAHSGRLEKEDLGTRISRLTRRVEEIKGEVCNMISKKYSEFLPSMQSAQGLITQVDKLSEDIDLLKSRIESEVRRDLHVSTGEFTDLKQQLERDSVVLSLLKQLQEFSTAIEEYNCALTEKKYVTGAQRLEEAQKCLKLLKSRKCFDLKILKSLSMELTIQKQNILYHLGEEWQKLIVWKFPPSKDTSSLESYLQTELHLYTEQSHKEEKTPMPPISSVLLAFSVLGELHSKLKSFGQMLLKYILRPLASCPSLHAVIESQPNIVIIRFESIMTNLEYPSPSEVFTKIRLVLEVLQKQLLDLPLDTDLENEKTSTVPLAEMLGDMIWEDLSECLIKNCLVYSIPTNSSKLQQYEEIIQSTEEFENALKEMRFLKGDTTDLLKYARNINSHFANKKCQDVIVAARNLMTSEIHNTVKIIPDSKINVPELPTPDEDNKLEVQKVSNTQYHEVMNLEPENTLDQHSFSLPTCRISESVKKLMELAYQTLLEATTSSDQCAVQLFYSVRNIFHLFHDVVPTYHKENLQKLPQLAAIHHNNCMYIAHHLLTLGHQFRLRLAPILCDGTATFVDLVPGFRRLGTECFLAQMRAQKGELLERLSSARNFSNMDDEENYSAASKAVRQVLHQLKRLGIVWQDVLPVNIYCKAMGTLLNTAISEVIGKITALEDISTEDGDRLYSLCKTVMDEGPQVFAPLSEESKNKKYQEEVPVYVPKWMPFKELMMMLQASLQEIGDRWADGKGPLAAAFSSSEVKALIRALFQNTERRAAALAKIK
ZRANB2, sequence (O95218 whole entry, looked up): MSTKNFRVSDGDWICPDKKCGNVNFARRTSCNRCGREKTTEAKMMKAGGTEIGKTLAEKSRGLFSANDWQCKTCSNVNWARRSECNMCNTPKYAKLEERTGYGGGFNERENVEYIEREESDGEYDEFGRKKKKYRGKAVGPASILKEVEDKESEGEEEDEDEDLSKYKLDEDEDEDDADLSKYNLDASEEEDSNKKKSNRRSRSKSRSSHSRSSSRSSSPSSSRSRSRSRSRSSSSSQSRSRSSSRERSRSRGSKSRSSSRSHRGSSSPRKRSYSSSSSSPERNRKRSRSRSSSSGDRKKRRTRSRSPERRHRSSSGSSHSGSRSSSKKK
ZNF609, sequence (O15014 whole entry, looked up): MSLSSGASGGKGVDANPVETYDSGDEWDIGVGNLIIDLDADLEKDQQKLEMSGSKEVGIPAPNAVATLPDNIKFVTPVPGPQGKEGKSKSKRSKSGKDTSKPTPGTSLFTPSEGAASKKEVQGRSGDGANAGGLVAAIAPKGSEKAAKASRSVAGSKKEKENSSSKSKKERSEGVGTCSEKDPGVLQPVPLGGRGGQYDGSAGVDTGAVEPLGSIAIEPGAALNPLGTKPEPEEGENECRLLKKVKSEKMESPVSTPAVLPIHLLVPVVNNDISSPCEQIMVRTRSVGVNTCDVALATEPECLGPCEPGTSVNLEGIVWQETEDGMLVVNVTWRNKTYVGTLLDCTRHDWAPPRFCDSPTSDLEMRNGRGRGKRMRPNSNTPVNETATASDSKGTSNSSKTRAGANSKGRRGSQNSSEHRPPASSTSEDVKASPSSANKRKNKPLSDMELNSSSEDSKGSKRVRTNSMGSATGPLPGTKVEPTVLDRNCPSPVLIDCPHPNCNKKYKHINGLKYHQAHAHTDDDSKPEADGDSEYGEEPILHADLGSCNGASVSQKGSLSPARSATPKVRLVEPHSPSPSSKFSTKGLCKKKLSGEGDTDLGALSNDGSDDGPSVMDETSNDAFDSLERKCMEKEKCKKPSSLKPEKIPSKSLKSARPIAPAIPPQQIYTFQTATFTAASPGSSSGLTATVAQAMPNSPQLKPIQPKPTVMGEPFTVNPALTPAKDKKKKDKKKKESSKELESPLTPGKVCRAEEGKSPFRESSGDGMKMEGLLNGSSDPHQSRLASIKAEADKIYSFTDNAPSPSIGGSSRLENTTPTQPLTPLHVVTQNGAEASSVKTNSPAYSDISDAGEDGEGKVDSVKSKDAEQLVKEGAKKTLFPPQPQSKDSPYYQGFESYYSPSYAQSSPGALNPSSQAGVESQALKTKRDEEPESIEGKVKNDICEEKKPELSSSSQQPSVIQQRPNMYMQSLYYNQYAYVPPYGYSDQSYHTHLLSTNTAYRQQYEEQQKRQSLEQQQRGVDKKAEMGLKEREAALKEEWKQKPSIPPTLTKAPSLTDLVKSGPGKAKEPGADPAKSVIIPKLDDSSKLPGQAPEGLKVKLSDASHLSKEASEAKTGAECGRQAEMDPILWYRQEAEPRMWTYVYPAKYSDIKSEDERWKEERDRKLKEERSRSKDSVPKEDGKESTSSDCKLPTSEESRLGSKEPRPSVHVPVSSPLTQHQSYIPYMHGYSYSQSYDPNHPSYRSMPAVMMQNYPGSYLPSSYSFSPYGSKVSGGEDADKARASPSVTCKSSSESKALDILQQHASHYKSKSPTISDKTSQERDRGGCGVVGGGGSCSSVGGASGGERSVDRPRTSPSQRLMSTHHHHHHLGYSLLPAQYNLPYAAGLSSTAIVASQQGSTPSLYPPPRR
ZNF511 isoform 1, sequence (Q8NB15 whole entry, looked up, canonical isoform): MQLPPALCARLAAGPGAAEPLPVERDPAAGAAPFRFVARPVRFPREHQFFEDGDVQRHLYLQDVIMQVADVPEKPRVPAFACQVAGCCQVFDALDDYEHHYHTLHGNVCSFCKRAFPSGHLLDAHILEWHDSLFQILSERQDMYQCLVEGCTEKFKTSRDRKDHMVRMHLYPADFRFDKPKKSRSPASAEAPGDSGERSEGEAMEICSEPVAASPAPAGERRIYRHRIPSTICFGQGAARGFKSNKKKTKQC
ZNF239, sequence (Q16600 whole entry, looked up): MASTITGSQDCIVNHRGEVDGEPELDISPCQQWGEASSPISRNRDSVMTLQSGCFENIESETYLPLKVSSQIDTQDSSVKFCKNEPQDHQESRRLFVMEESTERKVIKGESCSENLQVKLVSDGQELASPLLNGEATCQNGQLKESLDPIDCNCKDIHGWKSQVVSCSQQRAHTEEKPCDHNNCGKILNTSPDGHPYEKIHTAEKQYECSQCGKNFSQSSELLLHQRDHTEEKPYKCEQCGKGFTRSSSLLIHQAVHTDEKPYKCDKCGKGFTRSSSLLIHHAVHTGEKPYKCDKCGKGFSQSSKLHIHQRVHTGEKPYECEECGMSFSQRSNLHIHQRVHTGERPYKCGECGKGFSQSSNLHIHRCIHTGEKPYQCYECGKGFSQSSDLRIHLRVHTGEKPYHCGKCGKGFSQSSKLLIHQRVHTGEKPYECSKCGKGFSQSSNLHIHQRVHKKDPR

O=C1NC(=NCc2cccs2)S/C1=C\c1ccc2ncccc2c1
inactive: [1] 0.007 | [2] 0.117 | [3] 0.019 | [4] 0.087 | [5] 0.102 | [6] -0.051 | [7] -0.025 | [8] 0.07 | [9] -0.059 | [10] -0.021 | [11] 0.023 | [12] -0.007

CO[C@H]1C[C@@H]2CC[C@@H](C)[C@@](O)(O2)C(=O)C(=O)N2CCCC[C@H]2C(=O)O[C@H]([C@H](C)C[C@@H]2CC[C@H](n3cnnn3)[C@H](OC)C2)CC(=O)[C@H](C)/C=C(\C)[C@@H](O)[C@@H](OC)C(=O)[C@H](C)C[C@H](C)/C=C/C=C/C=C/1C [zotarolimus]
inactive: [1] -0.007 | [2] -0.483 | [3] -0.084 | [4] 0.066 | [5] -0.024 | [6] 0.099 | [7] -0.008 | [8] -0.017 | [9] -0.011 | [10] 0.023 | [11] 0.046 | [12] 0.024

C[C@@H]1COCCN1c1cc(C2(S(C)(=O)=O)CC2)nc(-c2cccc3[nH]ccc23)n1
inactive: [1] -0.099 | [2] -0.065 | [3] -0.566 | [4] 0.105 | [5] 0.007 | [6] -0.114 | [7] -0.064 | [8] 0.067 | [9] 0.001 | [10] -0.029 | [11] -0.04 | [12] -0.008

CC(=O)c1cnc2ccc(-c3cc(Cl)c(O)c(Cl)c3)nc2c1N[C@H]1CC[C@H](CN(C)C)CC1
inactive: [1] -0.125 | [2] -0.439 | [3] -0.017 | [4] -0.005 | [5] -0.15 | [6] -0.187 | [7] -0.071 | [8] 0.096 | [9] 0.017 | [10] 0.011 | [11] 0.004 | [12] 0.004

CCCc1cc(C)[nH]c(=O)c1CNC(=O)c1cc(-c2ccnc(N3CCN(C)CC3)c2)cc2c1cnn2C(C)C
active: [2] -0.662
inactive: [1] 0.003 | [3] 0.154 | [4] 0.08 | [5] 0.363 | [6] 0.058 | [7] -0.003 | [8] -0.01 | [9] 0.028 | [10] 0.072 | [11] 0.004 | [12] 0.1

CN(C)CC(=O)Nc1ccc2[nH]c(=O)c3ccccc3c2c1
inactive: [1] 0.06 | [2] -0.1 | [3] -0.003 | [4] 0.068 | [6] -0.026 | [13] 0.046 | [7] 0.047 | [8] -0.024 | [9] -0.048 | [10] 0.013 | [11] 0.051 | [12] -0.003

Cc1nc(Nc2n[nH]c3c2CN(C(=O)N[C@H](CN(C)C)c2ccccc2)C3(C)C)c2sccc2n1
inactive: [1] -0.055 | [2] -0.012 | [3] 0.231 | [4] 0.005 | [5] 0.187 | [6] -0.115 | [7] -0.018 | [8] 0.091 | [9] -0.032 | [10] -0.11 | [11] -0.042 | [12] 0.026

CC[C@H](C)[C@H](NC(=O)[C@H]([C@@H](C)CC)N(C)C(C)=O)C(=O)N[C@H](C(=O)N[C@@H](CC(C)C)C(=O)[C@@]1(C)CO1)[C@@H](C)O [epoxomicin]
inactive: [1] 0.075 | [2] -0.051 | [3] -0.06 | [4] -0.045 | [5] 0.085 | [6] -0.024 | [7] -0.271 | [8] 0.056 | [9] -0.016 | [10] -0.046 | [11] 0.013 | [12] 0.123

Cc1ncc(-c2ccnc(Nc3ccc(S(C)(=O)=O)cc3)n2)n1C(C)C
inactive: [1] -0.046 | [2] 0.275 | [3] 0.017 | [4] 0.015 | [5] -0.072 | [6] -0.054 | [7] -0.102 | [8] 0.013 | [9] -0.027 | [10] 0 | [11] 0.071 | [12] 0.037

Cn1cc(-c2ccc3c(c2)CCN3C(=O)Cc2cccc(C(F)(F)F)c2)c2c(N)ncnc21
active: [5] -0.86
inactive: [1] 0.142 | [2] 0.306 | [3] -0.163 | [4] 0.01 | [6] 0.059 | [7] -0.041 | [8] 0.067 | [9] -0.013 | [10] -0.076 | [11] -0.057 | [12] 0.063

CCCCN(Cc1ccc(C(=O)NO)cc1)C(=O)Nc1ccccc1 [Nexturastat A]
active: [7] 0.475
inactive: [1] 0.006 | [2] 0.441 | [3] 0.276 | [4] -0.074 | [5] -0.038 | [6] 0.004 | [8] -0.086 | [9] -0.057 | [10] 0.093 | [11] -0.008 | [12] -0.011

Cc1cn(-c2cc(NC(=O)c3ccc(C)c(Nc4nccc(-c5cccnc5)n4)c3)cc(C(F)(F)F)c2)cn1 [nilotinib]
inactive: [1] -0.082 | [2] -0.022 | [3] -0.207 | [4] -0.17 | [5] -0.031 | [6] 0.105 | [7] 0.03 | [8] 0.046 | [9] 0.052 | [10] -0.088 | [11] -0.047 | [12] 0.025

O=C1NC(=O)C(c2cnc3ccccn23)=C1c1cn2c3c(cc(F)cc13)CN(C(=O)N1CCCCC1)CC2
active: [7] -0.571
inactive: [1] -0.102 | [2] 0.082 | [3] 0.124 | [4] -0.095 | [5] -0.023 | [6] 0.038 | [8] 0.043 | [9] 0.12 | [10] 0.054 | [11] 0.051 | [12] 0.019

COc1cc(Nc2ncc3c(n2)-c2ccc(Cl)cc2C(c2c(F)cccc2OC)=NC3)ccc1C(=O)O [alisertib]
inactive: [1] -0.092 | [2] -0.004 | [3] 0.028 | [4] 1.14 | [5] -0.286 | [6] -0.082 | [7] -0.021 | [8] -0.028 | [9] -0.058 | [10] 0.031 | [11] -0.024 | [12] -0.155

O=C(O)c1ccc2c(c1)nc(Nc1cccc(Cl)c1)c1ccncc12 [silmitasertib]
inactive: [1] -0.073 | [2] 0.29 | [3] 0.105 | [4] 0.076 | [5] 0.234 | [6] -0.016 | [7] 0.02 | [8] -0.058 | [9] 0.018 | [10] 0.083 | [11] 0.059 | [12] 0

CC1=C(C(=O)Nc2cc3cn[nH]c3cc2F)C(c2ccc(C(F)(F)F)cc2)CC(=O)N1 (configuration not stated)
inactive: [1] -0.033 | [2] 0.283 | [3] -0.009 | [4] -0.006 | [5] -0.261 | [6] -0.003 | [7] -0.117 | [8] -0.083 | [9] 0.025 | [10] -0.033 | [11] -0.051 | [12] -0.06

FC(F)(F)c1ccc(/C=C/c2nc(COc3ccc(CCCCn4ccnn4)cc3)co2)cc1 [mubritinib]
inactive: [1] 0.08 | [2] -0.483 | [3] 0.192 | [4] -0.06 | [5] -0.122 | [6] 0.031 | [7] 0.019 | [8] 0.004 | [9] -0.02 | [10] 0.028 | [11] 0.037 | [12] 0.01

C[C@@H](N)c1ccc(C(=O)Nc2ccnc3[nH]ccc23)cc1
inactive: [1] -0.013 | [2] 0.022 | [3] 0.315 | [4] -0.105 | [5] 0.45 | [6] 0.102 | [7] 0.033 | [8] 0 | [9] -0.043 | [10] 0.129 | [11] 0.014 | [12] -0.035

NC(=O)c1cnc(N[C@@H]2CCCC[C@@H]2N)nc1Nc1cccc(-n2nccn2)c1
inactive: [1] -0.053 | [2] -0.092 | [3] 0.067 | [4] -0.066 | [5] -0.005 | [6] 0.067 | [7] 0.015 | [8] -0.002 | [9] 0.002 | [10] -0.027 | [11] -0.085 | [12] 0.022

COc1cc(C(=O)O)ccc1NC(=O)[C@@H]1N[C@@H](CC(C)(C)C)[C@](C#N)(c2ccc(Cl)cc2F)[C@H]1c1cccc(Cl)c1F [idasanutlin]
inactive: [1] -0.027 | [2] -0.031 | [3] -0.003 | [4] 0.128 | [5] 0.3 | [6] -0.116 | [7] 0.021 | [8] -0.031 | [9] 0.024 | [10] -0.035 | [11] -0.051 | [12] 0.01

CC(C)(O)CC(=O)NCCn1ccc2ncnc(Nc3ccc(Oc4cccc(C(F)(F)F)c4)c(Cl)c3)c21
inactive: [1] -0.122 | [2] 0.086 | [3] -0.002 | [4] 0.1 | [5] -0.018 | [6] -0.018 | [7] 0.101 | [8] -0.078 | [9] -0.012 | [10] -0.027 | [11] 0.012 | [12] -0.017

— the supplement of paper PMC10849652
